Assay [1] can be described thus: qHTS assay for small molecules that induce genotoxicity in human embryonic kidney cells expressing luciferase-tagged ATAD5 (AID 651632). Further: nearly all actives have a fitted effect of over 15% in size. In short, it runs like this:
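HEK293T cells carrying luciferase-tagged ATAD5 were given compound or DMSO vehicle and incubated 16 hr at 37C, 5% CO2. Luciferase activity was read after 30 min at room temperature with Amplite; a rise signals genotoxic stress.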
Background: qHTS replaces the single test concentration by a dilution series.

Assay [2] is described as follows: qHTS assay to test for compound auto fluorescence at 590 nm (red) in HepG2 cells (AID 720674). In short, it runs like this:
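Compound auto-fluorescence is scored relative to Rose Bengal sodium, measured at 540/590 nm in live HepG2 cultures after 1 hr compound contact (37 C, 5% CO2).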

The nature of assay [3]: qHTS assay to test for compound auto fluorescence at 535 nm (green) in HepG2 cells (AID 720675).
The nature of assay [4]: qHTS assay to test for compound auto fluorescence at 590 nm (red) in HEK293 cells (AID 720679). In outline: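 Autofluorescence equivalency to Rose Bengal sodium, 540/590nm, in HEK293 cells exposed overnight to 23 nL compound per well.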
The nature of assay [5]: qHTS assay to test for compound auto fluorescence at 535 nm (green) in HEK293 cells (AID 720680).
A short description of assay [6]: qHTS assay to test for compound auto fluorescence at 460 nm (blue) in HEK293 cell free culture (AID 720681). In outline: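 Test compounds were pinned into cell-free culture medium (DMEM with 10% FBS) and fluorescence was read directly at Ex/Em 405/460 nm. Signals were expressed as fluorescence equivalents of triamterene, with DMSO vehicle as control.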
Assay [7] in a line: qHTS assay to test for compound auto fluorescence at 535 nm (green) in HEK293 cell free culture (AID 720682). In outline:
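No cells present: wells hold DMEM supplemented with 10% FBS, into which compound or vehicle is pinned. Green emission is then recorded (485 nm excitation, 535 nm emission) and scaled to fluorescein.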

Assay [8] is described as follows: qHTS assay to test for compound auto fluorescence at 590 nm (red) in HEK293 cell free culture (AID 720683). In short, it runs like this:
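Tox21 10K library compounds were pinned into cell-free DMEM with 10% FBS and fluorescence was read at excitation 540 nm. Activity is expressed as Rose Bengal sodium equivalency.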

Assay [9] is described as follows: qHTS assay to test for compound auto fluorescence at 590 nm (red) in HepG2 cell free culture (AID 720684). In outline:
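Red fluorescence (540 nm excitation, 590 nm emission) was measured after compound transfer into cell-free MEM supplemented with 10% FBS. Values are equivalencies against Rose Bengal sodium.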

The nature of assay [10]: qHTS assay to test for compound auto fluorescence at 535 nm (green) in HepG2 cell free culture (AID 720686).
Assay [11] in a line: qHTS assay for small molecule agonists of the p53 signaling pathway - cell viability (AID 651633; calls by dose curve; further: nearly all actives have a fitted effect of over 30% in size; further: potency means the concentration at half of the fitted maximal effect). In short, it runs like this: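 p53RE-bla cells, seeded at 4,000 per well and rested 5 h at 37 C/5% CO2, received compounds in DMSO for 16 h at 37 C. CellTiter-Glo was then added, and luminescence was read after 30 min at room temperature to gauge cytotoxicity.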
Assay [12] can be described thus: qHTS assay for small molecules that induce genotoxicity in human embryonic kidney cells expressing luciferase-tagged ATAD5 - cell viability (AID 651634; calls by dose curve; further: nearly all actives have a fitted effect of over 25% in size). In outline: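 HEK293T cells carrying luciferase-tagged ATAD5, 2,000 cells/well, exposed to compound for 15.5 hr at 37C. Viability read as live-cell protease activity by CellTiter-Fluor fluorescence after 30 min at 37C.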

The nature of assay [13]: qHTS assay for small molecule disruptors of the mitochondrial membrane potential - cell viability (AID 720634; calls by dose curve; further: nearly all actives have a fitted effect of over 20% in size; further: potency means the concentration at half of the fitted maximal effect). In short, it runs like this: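 HepG2 cells, 2,000 per well, attached overnight, then treated 1 hr at 37 C, 5% CO2. Viability read as ATP by CellTiter-Glo luminescence after 30 min at room temperature. Read in the same wells as the m-MPI membrane-potential dye assay.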

Assay [14] in a line: qHTS assay to test for compound auto fluorescence at 460 nm (blue) in HepG2 cell free culture (AID 720685). In short, it runs like this:
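Compound (23 nL) or DMSO pinned into cell-free MEM with 10% FBS; blue fluorescence read at 405/460 nm excitation/emission, expressed as auto-fluorescence equivalency to triamterene.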

For assay [15], the target named is Glucocorticoid receptor (Homo sapiens) (UniProt P04150). The experiment in a line: qHTS assay to identify small molecule agonists of the glucocorticoid receptor (GR) signaling pathway (AID 720691; active means well fitted activation curve with a large enough effect in the signal ratio in the repeat runs, not every such curve was filed as active; inconclusive means weak or mixed curves, or effect the other way; inactive means no such curve, though single readings can be large or run the other way; the % refers to the signal ratio; further: potency means the concentration at half of the fitted maximal effect). The note with it: GR-bla HeLa, beta-lactamase reporter ratio, 18 h. In short, it runs like this:
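GR-bla HeLa cells carrying a GRE-driven beta-lactamase reporter, exposed to compounds for 18 h at 37 C. Reporter activation read as fluorescence after 2 h with LiveBLAzer B/G FRET substrate at room temperature.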

The target is the same in assay [16]. The experiment in a line: qHTS assay to identify small molecule antagonists of the glucocorticoid receptor (GR) signaling pathway (AID 720692; active means well fitted inhibition curve with a large enough effect in the signal ratio in the repeat runs, not every such curve was filed as active; inconclusive means weak or mixed curves, or effect the other way; inactive means no such curve, though single readings can be large or run the other way; the % refers to the signal ratio). In outline:
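GR-bla HeLa cells carrying a GRE-driven beta-lactamase reporter received compound after 4 h plating, then dexamethasone (5 nM final). After 18 h at 37C, the FRET substrate was loaded for 2 h at room temperature and fluorescence read.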

A short description of assay [17]: qHTS assay to test for compound auto fluorescence at 460 nm (blue) in HEK293 cells (AID 720678). In outline:
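Auto fluorescence in the blue band was quantified as triamterene equivalency. HEK293 cells were seeded at 2,000/well, dosed after a 4-5 hr attachment, and kept overnight at 37C before the 405/460 nm reading.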

Assay [18] is described as follows: qHTS assay to test for compound auto fluorescence at 460 nm (blue) in HepG2 cells (AID 720687). In outline:
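Cells (2,000/well in MEM with 10% FBS) attached overnight at 37 C, then were exposed to compound or DMSO for 1 hr at 37 C, 5% CO2. Fluorescence read at Ex/Em 405/460 nm, expressed as triamterene-equivalent signal.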

Assay [19] can be described thus: qHTS assay for small molecule disruptors of the mitochondrial membrane potential (AID 720635). Further: potency means the concentration at half of the fitted maximal effect. In short, it runs like this:
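HepG2 cells (2,000/well) attached overnight at 37C, then took compound for 1 hr at 37C, 5% CO2. Mito-MPS dye was added for 30 min; fluorescence was read at 490/535 nm (monomers) and 540/590 nm (aggregates).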

Assay [20] is described as follows: qHTS assay for small molecule agonists of the p53 signaling pathway (AID 651631; calls by dose curve; further: nearly all actives have a fitted effect of over 15% in size). In outline:
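Agonist mode screen using a stably integrated beta-lactamase gene under p53 response elements in HCT-116 cells. Compound exposure lasts 16 h at 37 °C; fluorescence intensity is measured following 2 h FRET substrate loading.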

The mark [21] stands for this setting: activation: at 62.4 µM (top of the series).

SMILES strings stand for the structures. “And” between values parts separate entries of the source, which are not always exact repeats. Identical values can stand only once. Values without a mark were called inactive. More than one record can exist for a structure, and the calls need not agree. The source made the active and inactive calls. Unless noted, the call rests on the fitted dose curve; in most records, active means well fitted curve in the direction sought with a large enough effect in the repeat runs; inconclusive means weak or mixed curves; inactive means no such curve, though single readings can be large; an effect the other way counts as inactive or inconclusive.
On the % scale 0 is the no-effect control and ±100 the full control effect.

Glucocorticoid receptor (Homo sapiens), sequence (P04150 whole entry, looked up): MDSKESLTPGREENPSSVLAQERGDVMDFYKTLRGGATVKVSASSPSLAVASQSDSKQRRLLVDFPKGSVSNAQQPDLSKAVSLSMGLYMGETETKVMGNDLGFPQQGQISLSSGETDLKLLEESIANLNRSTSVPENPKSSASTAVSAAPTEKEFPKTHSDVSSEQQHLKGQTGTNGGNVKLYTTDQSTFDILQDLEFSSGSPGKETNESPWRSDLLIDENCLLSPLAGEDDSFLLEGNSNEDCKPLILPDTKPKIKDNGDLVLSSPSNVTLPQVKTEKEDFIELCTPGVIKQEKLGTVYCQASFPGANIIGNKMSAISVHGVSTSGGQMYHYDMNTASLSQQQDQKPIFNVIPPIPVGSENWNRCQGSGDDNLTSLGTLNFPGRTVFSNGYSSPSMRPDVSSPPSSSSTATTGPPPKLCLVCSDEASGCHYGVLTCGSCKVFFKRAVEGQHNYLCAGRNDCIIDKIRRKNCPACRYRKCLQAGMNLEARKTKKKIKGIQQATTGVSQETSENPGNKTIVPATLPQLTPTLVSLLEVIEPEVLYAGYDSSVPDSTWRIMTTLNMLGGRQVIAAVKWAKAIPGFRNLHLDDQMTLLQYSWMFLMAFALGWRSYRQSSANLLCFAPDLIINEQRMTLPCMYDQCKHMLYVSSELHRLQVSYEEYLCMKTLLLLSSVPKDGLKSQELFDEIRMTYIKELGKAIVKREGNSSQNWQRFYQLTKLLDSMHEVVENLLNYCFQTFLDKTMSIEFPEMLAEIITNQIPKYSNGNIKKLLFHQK

Take `OC[C@H]1O[C@@](CO)(O[C@H]2O[C@H](CO)[C@@H](O)[C@H](O)[C@H]2O)[C@@H](O)[C@@H]1O`: the result in assay [1], in assay [2], in assay [3], in assay [4], in assay [5] and in assay [6] was inactive. Further, the outcome in assay [7], in assay [8], in assay [9] and in assay [10] was inactive.
On to `CCCCCOC(C)=O`, for which the call in assay [1], in [2], in assay [3], in assay [4], in [5] and in assay [6] was inactive. The molecule was classed as inactive in assay [7], in assay [8], in assay [9], in assay [14] and in assay [10]. The Potency result in [11], in assay [12], in assay [13], in [15] (setting [21]) and in assay [16] was “inactive” each time.
`CCCCC(CC)COC(=O)C(C#N)=C(c1ccccc1)c1ccccc1` (stereo unspecified): the call in [1], in assay [2], in [3], in assay [17], in assay [5] and in [6] was inactive. For the same molecule, the outcome in [7], in [8], in assay [9], in assay [10] and in [18] was inactive. The Potency entry in assay [11], in assay [12] and in assay [15] (setting [21]) was “inactive” each time. In addition, the Potency in [13] was 15.4 µM (active).
Consider `CCN(CC)CCCC(C)Nc1ccnc2cc(Cl)ccc12` (stereo unspecified), for which the outcome in assay [1], in [2], in [3], in assay [17], in assay [4] and in assay [5] was inactive. For the same molecule, the outcome in assay [6], in assay [7], in [8], in assay [9], in assay [14] and in [10] was inactive. In assay [18], the outcome was inactive. Also, the Potency entry in [15] (setting [21]) and in assay [16] was “inactive” each time.
On to `O=C(Oc1ccccc1)c1ccccc1`, for which the molecule was called inactive in assay [1], in assay [2], in assay [3], in [5], in assay [6] and in [7]. The result in assay [8], in assay [9], in assay [14] and in assay [10] was inactive. Besides, the Potency entry in assay [11], in assay [13] and in [19] was “inactive” each time.
Consider `CC(=O)Nc1ccccc1`, for which the molecule was classed as inactive in assay [1], in [2], in assay [3], in [17], in [4] and in assay [5]. Further, the molecule was classed as inactive in assay [6], in assay [7], in [8], in [9], in [10] and in assay [18]. Besides, the Potency result in assay [11], in [12], in [13] and in assay [15] (setting [21]) was “inactive” each time.
In the case of `CC1CCC(C(C)C)C(O)C1` (stereo unspecified), the outcome in [1], in [2], in [3], in [17], in assay [4] and in assay [5] was inactive. Moreover, the outcome in assay [6], in [7], in assay [8], in assay [9], in [14] and in assay [10] was inactive. Besides, the Potency result in assay [11], in [13] and in assay [19] was “inactive” in each case.
Regarding `COCCCOc1ccnc(CS(=O)c2nc3ccccc3[nH]2)c1C` (stereo unspecified), the Potency entry in assay [20], in assay [11], in assay [13] and in [16] was “inactive” each time. Further, the outcome in [2], in assay [3], in [4], in [5], in assay [6] and in assay [7] was inactive. Also, the call in assay [8], in [9], in assay [10] and in assay [18] was inactive. Also, the activation is 16.4% [inconclusive] (active) in [15] (setting [21]) and -5.49% in [15] (at 62.4 µM (top of the series)).
`CC1=CCC2CC1C2(C)C` (stereo unspecified): the call in [1], in assay [2], in assay [3], in assay [4], in assay [5] and in [6] was inactive. Moreover, the call in assay [7], in [8], in assay [9], in [14], in [10] and in [18] was inactive. Also, the Potency entry in assay [11] is “inactive”.
On to `CC[C@H](C)C(=O)O[C@H]1C[C@@H](C)C=C2C=C[C@H](C)[C@H](CC[C@@H]3C[C@@H](O)CC(=O)O3)[C@H]21`, for which the molecule was called inactive in assay [1], in [2], in assay [3], in assay [17], in assay [5] and in assay [6]. Besides, the molecule was classed as inactive in assay [7], in assay [8], in [9] and in [10]. In addition, the Potency is 29.8 µM (active) and 69.6 µM (active) in [11]; 18.8 µM (active) and 62 µM (active) and 60.8 µM (active) in assay [19]. The Potency entry in assay [12] and in [13] was “inactive” throughout.
`OCc1cccnc1`: the outcome in assay [1], in assay [2], in assay [3], in [4], in assay [5] and in [6] was inactive. The molecule was called inactive in assay [7], in assay [8], in assay [9], in [14] and in assay [10]. In addition, the Potency result in assay [12] and in [13] was “inactive” throughout.
Take `CC(=O)OCC(=O)[C@@]12N=C(C)O[C@@H]1C[C@H]1[C@@H]3CCC4=CC(=O)C=C[C@]4(C)[C@H]3[C@@H](O)C[C@@]12C`: the Potency result in assay [20], in assay [11] and in assay [13] was “inactive” throughout. The call in assay [2], in [3], in [17], in [5], in assay [6] and in assay [7] was inactive. Also, the molecule was called inactive in assay [8], in assay [9], in assay [14], in assay [10] and in assay [18]. In assay [15] (setting [21]), the Potency was 425 nM (active) and 155 nM (active).

Values taken from PubChem BioAssay (Tox21).
